Experimental findings from ChEMBL document CHEMBL3988442, “University of Dundee, Small-Polar-MMV Screening Library” (2021) are described below.

The whole screen tested about 48,000 compounds, of which about 13,000 (27%) showed an effect of 50% or more. The list shows a part of the results.

The test system of the assay is Wolbachia pipientis. The assay can be described thus: Anti-Wolbachia Cell-Based Screen. In kind it is functional. Details: scale not given: in the data most compounds retested in dose-response had high values. The following applies: 5 µM.
As for `Cc1c(C(C)Nc2ncnc3sccc23)cnn1C` (stereo not given), the “Percent Effect” value came to -5.704%.
The same measure for `COCCN1CCc2onc(C(c3ccccc3)c3ccccc3)c2C1`: 19.48%; for `Cc1ncc(CNC(=O)Nc2cc(C(F)(F)F)c[nH]c2=O)s1`: -11.29%.
For the compound `Cc1ncsc1CNC(=O)NCC1(c2ccc3c(c2)OCO3)CC1`, the “Percent Effect” value was 120.8%.
`CC(=O)Nc1nc(C(=O)NCCOc2cccc(F)c2)cs1`: the “Percent Effect” value was 5.348%.
The figure for `COc1ncc(C(=O)N2CCC(c3nc(C)n4ccsc34)CC2)cn1` is 120.4%.
For the compound `CN(CCC(F)(F)F)C(=O)C1CCCN1C(=O)OC(C)(C)C` (stereo not given), the “Percent Effect” value was determined as 12.15%.
The figure for `COc1cc(C2CC(=O)Oc3cc(C)[nH]c(=O)c32)ccc1OC(F)F` (stereo not given) is 2.33%; for `O=C(NCCc1ccc2c(c1)OCO2)C1CCCN(Cc2ccco2)C1` (stereo not given) it is -5.327%.
The same measure for `Cc1nc(CNC(=O)N2CCCC(c3ncc[nH]3)C2)sc1C` (stereo not given): -13.73%.
The figure for `O=C1CO[C@H]2CN(Cc3c[nH]c4ccccc34)C[C@H]2N1` is 5.983%; for `Cc1nn(C)c(Oc2cccnc2)c1NC(=O)C1CCCO1` (stereo not given) it is 5.234%; for `Cc1c(CN2CCOCC2)c(O)n(CCO)c(=O)c1C#N` it is 129.2%.
With `Cn1ccnc1CN1C[C@H]2CN(S(C)(=O)=O)CCN2C1=O`, the “Percent Effect” value is recorded as -9.259%.
The same measure for `Cc1cc(C)c2cc(CNCc3ccc(C)o3)c3nn(C)c(=O)n3c2c1`: 122.6%.
In the case of `Cc1cc(NC(=O)NCCc2ccccc2)n(C)n1`, the “Percent Effect” value was -5.779%.
In the case of `Cn1ncnc1NCc1ccc(Br)cc1`, the “Percent Effect” value came to 79.22%.
The same measure for `Cc1[nH]ncc1C(=O)N1CCCC(n2cncn2)C1` (stereo not given): -1.83%; for `O=C(N[C@H]1CCCC[C@@H]1O)c1ccc(-c2nc3ccccc3[nH]2)cc1`: 104%; for `Cc1ccc(NCCCNc2nccc(-c3cn(C)nc3C)n2)nc1`: 4.133%.
The same measure for `CC(NCc1cnn(C)c1)c1noc(-c2ccc(Cl)cc2)n1` (stereo not given): 2.096%; for `N#Cc1nccnc1NC1CCN(c2ccccc2Br)C1` (stereo not given): -11.54%; for `OC(COc1ccccc1)CN1CCc2c(ncn2C2CC2)C1` (stereo not given): -5.117%.
As to `CCCS(=O)(=O)NC(C)C(=O)NCc1ccc(N2CCCC2)nc1` (stereo not given), the “Percent Effect” value is reported as 3.443%.
Turning to `CC(C)(C)CN1CC(COc2ccccc2)Oc2ccncc2S1(=O)=O` (stereo not given), the “Percent Effect” value is 80.37%.
The figure for `COc1ccc(C2CCCN2c2nnc(C)s2)c(OC)c1` (stereo not given) is 6.611%.
The figure for `Cn1ccnc1CCNC(=O)NCCC1CCCCO1` (stereo not given) is -7.857%; for `CCCNc1ccc(C(=O)NCCc2cccc(Cl)c2)cn1` it is 116.4%; for `Cc1cc(NC(=O)CCN2CCCCC2Cn2cncn2)no1` (stereo not given) it is 123.3%.
On to `Cc1ccc(Oc2nccnc2C2CCN(C(=O)C(C)(C)N)CC2)cc1`, for which the “Percent Effect” value amounted to 108.2%.
As to `CCN1CCC2(CC1)CC(CC(=O)N(C)C)c1ccc(F)cc12` (stereo not given), the “Percent Effect” value worked out at 112.9%.
The same measure for `COc1cccc([C@H]2CN(C(=O)c3scc4c3CCCC4)C[C@@H]2N)c1`: -10.32%; for `Cc1noc(C)c1CNC(=O)N1CCCC(C)CC1` (stereo not given): -2.86%; for `CC(C)NC(=O)N[C@H]1C[C@@H](Cc2cc(CN3CCOCC3)on2)C1(C)C`: -0.1597%.
The figure for `CN(C)S(=O)(=O)NCc1nn(CCN2CCCC2)c(=O)c2ccccc12` is 91.81%; for `Cc1cc(C)cc(CNCCS(=O)(=O)N2CCOCC2)c1` it is -11.28%; for `C[C@@H](NCc1cccc(Cl)c1)c1onc(-c2ccc(F)cc2)c1C(=O)O.Cl` it is -9.594%.
As for `Cc1[nH]nc2ncc(C(=O)N3CCN(C(C)(C)C)CC3)cc12`, the “Percent Effect” value is reported as 13.12%.
The same measure for `CN1CCN(Cc2cn3c(n2)CN(C(=O)N2CCCC2)CC3)CC1`: -9.344%; for `CN1[C@H]2CC[C@@H]1CN(C(=O)CCc1csc(N)n1)CC2`: 2.348%.
The figure for `Cc1cc(Br)cnc1N(C)CC1CCOC1` (stereo not given) is 110.5%.
`CCOC(=O)C1CCN(C(=O)c2cc(Br)ccc2-n2cnnn2)CC1`: the “Percent Effect” value is given as 129.1%.
The same measure for `CC(=O)N1CC(=O)N(c2ccsc2)CC12CCN(Cc1ccoc1)C2` (stereo not given): 104.4%.
The same measure for `CC(=O)c1cccc(NC(=O)CN2CCCCC2C)c1` (stereo not given): -9.973%; for `O=C(CC1CC1)NC1CCc2c(ccc(=O)n2CC2CC2)C1` (stereo not given): -16.88%.
The figure for `O=C(C1CCCN(CCc2ccc3c(c2)CCO3)C1)N1CCCC1` (stereo not given) is 96.85%.
For `CCc1ccc(C(=O)N2CCCC(n3cncn3)C2)o1` (stereo not given), the “Percent Effect” value is -14.61%.
On to `O=C1NCCCCC1SCc1coc(-c2cccc(F)c2)n1` (stereo not given), for which the “Percent Effect” value was -23.71%.
The figure for `Cc1noc(NC(=O)c2ccc(Br)s2)n1` is 1.553%; for `Cc1nc(C)n(C2CCCN(C(=O)COc3cccc(C#N)c3)C2)n1` (stereo not given) it is 83.98%; for `N#Cc1ccc(NC(=O)N2CCCCC2CN2CCCC2=O)cc1` (stereo not given) it is -0.03317%.
The same measure for `Cc1nsc(NC(=O)N2CCCCC2CCCO)n1` (stereo not given): 3.459%; for `CCOCCCNC(=O)c1cc(C)nc(N2CCCC2)n1`: 24.14%; for `O=C(O)C(F)(F)F.O=C1NC2(CCN(C(=O)N3CCOCC3)CC2)CC1c1cccnc1` (stereo not given): 179.1%.
The same measure for `Cc1cn(CC(=O)NC2CCN(CC3CC3)CC2)c2ccccc12`: -11.31%; for `CC(C)NC(=O)c1nnn(-c2cccc(C(F)(F)F)c2)c1C1CC1`: 8.497%.
With `O=C(NCc1cccnc1)NCC(O)c1ccccc1C(F)(F)F` (stereo not given), the “Percent Effect” value is listed as -3.866%.
The same measure for `CN(Cc1cccc(F)c1)C(=O)c1ccncc1Cl`: -2.45%; for `C[C@@H]1CN(Cc2ccccc2F)CC(C(N)=O)O1` (stereo not given in full): 1.23%.
The figure for `COCCn1cc(C(=O)N2CCCC(n3cncn3)C2)ccc1=O` (stereo not given) is -8.291%; for `Cn1ncc2c(NCCOc3ccc(F)cc3)nc(C3CCCC3)nc21` it is 8.04%.
The figure for `Cc1ccccc1C(CC(=O)N1CCc2sccc2C1)NC(N)=O` (stereo not given) is 98.58%.
Turning to `Cc1ncc2c(n1)CN(CCOCC(F)(F)F)CC2`, the “Percent Effect” value is on record as -8.792%.
On to `COc1ccc(-n2cnnc2SCC(C)(C)O)cn1`, for which the “Percent Effect” value stood at -5.422%.
The figure for `CN1CCN(C(=O)c2cccc(S(=O)(=O)NCC3(C)COC3)c2)CC1` is -15.33%; for `Cc1cccc(CN2Cc3[nH]nc(COCCO)c3C2)n1.O=C(O)C(F)(F)F` it is -6.746%.
The same measure for `CC(C)Nc1ncnc2c1CCN(Cc1ccoc1)CC2`: 96.99%; for `CN1CCCC(N2CCN(c3cc(C(F)(F)F)ccn3)CC2)C1` (stereo not given): -11.03%.
The same measure for `COCCN1C(=O)[C@H]2CC[C@@H]1CN(c1ncccn1)C2`: -42.86%; for `Cc1nc(C)n(CC2CCCN(Cc3ncc(C(C)(C)C)o3)C2)n1` (stereo not given): 87.18%.
Turning to `CCC[C@H]1CN(S(=O)(=O)c2ccccc2)C[C@@H]1N`, the “Percent Effect” value is -22.4%.
The figure for `N#Cc1cn[nH]c1NCc1cc(Br)ccc1O` is 83.36%.
For the compound `COc1cccc(NC(=O)CN(C(C)C)C2CC2)c1`, the “Percent Effect” value is on record as 1.237%.
The same measure for `CCc1cnc(N2CCCOC(CN3CCCC3)C2)nc1` (stereo not given): -1.454%.
As to `Cc1cccc(N2CCc3ncc(CNc4ccccn4)n3CC2)n1.O=C(O)C(F)(F)F.O=C(O)C(F)(F)F`, the “Percent Effect” value was determined as 88.27%.
In the case of `CC(=O)N1CC(=O)N(c2ccccc2)CC12CCN(Cc1ccoc1)C2.O=C(O)C(F)(F)F` (stereo not given), the “Percent Effect” value is 103.1%.
The figure for `O=C(C1CC1)N1C[C@@H](F)[C@@H](OCc2nc3ccccc3o2)C1` is -16.99%; for `COCc1c(C(=O)N2CCCC(C(=O)c3ccccc3)C2)noc1C` (stereo not given) it is 18.29%.
`CN(C)c1cc(C(=O)N2CCN(S(C)(=O)=O)CC2)ccn1`: the “Percent Effect” value is -8.698%.
The figure for `Cc1nn(C)c(C)c1NC(=O)CNc1cccc(CC(F)(F)F)c1` is -3.048%; for `Cn1cc(C2CCCN2CCCc2nc(-c3cccs3)no2)cn1` (stereo not given) it is 7.461%.
Regarding `Cn1cnc(S(=O)(=O)NCC2(O)CCc3ccccc3C2)c1` (stereo not given), the “Percent Effect” value was -0.2896%.
In the case of `O=C(C1CCS(=O)(=O)C1)N1CCN(c2cnccn2)CC1` (stereo not given), the “Percent Effect” value was -8.289%.
The figure for `Cc1nn(C)cc1CN1C[C@@H]2CC[C@H](C1)N(Cc1c(C)noc1C)C2=O` is -0.3171%.
The figure for `Cc1nc(C2CCCN2CC(=O)NCCc2ccsc2)no1` (stereo not given) is -6.143%.
The same measure for `CCN1CCC(c2nnc(CN3CCCC3)n2C2CC2)CC1`: -1.245%.
Turning to `Cc1cc2ccccc2n1CCC(=O)N1CCCC(O)(CN(C)C)CC1` (stereo not given), the “Percent Effect” value was -7.968%.
The figure for `CCS(=O)(=O)N1CCN(C(C)c2ncc(-c3ccccc3)o2)CC1` (stereo not given) is 106.9%.
The figure for `Cc1ncsc1-c1nc(CC2CCN(C)CC2)nn1Cc1ccccc1` is -11.92%; for `COc1ccc(NC(=O)Cn2ccc3c(=O)n(C)ccc32)cc1OC` it is 174.8%; for `CCC(=O)NC1CCCN(C(=O)c2ccc(OCC3CC3)nc2)C1` (stereo not given) it is -1.285%.
On to `Cc1cccc(C(=O)N2CC[C@@H]3[C@H]2CCC(=O)N3c2ccccc2)n1.O=C(O)C(F)(F)F`, for which the “Percent Effect” value came out at -24.35%.
As for `Cc1ccccc1N1CCN(C(=O)c2ccc[nH]2)C(C)C1` (stereo not given), the “Percent Effect” value is listed as -11.11%.
The figure for `Cc1cnc(CNC(=O)c2cc3c(s2)CCN3S(C)(=O)=O)cn1` is -3.088%; for `Cc1nc(CN2CCCC(N(C)c3ccc(C#N)cn3)C2)no1` (stereo not given) it is 1.567%; for `Cc1nccn1CCC1CCCCN1Cc1ccc2c(c1)OCCO2` (stereo not given) it is 18.54%.
For the compound `Cc1nc(CNc2ncc(Br)cn2)n[nH]1`, the “Percent Effect” value is listed as -4.306%.
With `COCc1nnc(C(=O)N2CCCC(O)C2)o1` (stereo not given), the “Percent Effect” value was 102.5%.
The figure for `Cc1nc(C)n(CC2CCCN2CC(=O)Nc2ccnn2C(C)C)n1` (stereo not given) is -5.093%; for `COc1ccc2c(c1)OCC(CNC(=O)CCc1c(C)n[nH]c1C)C2` (stereo not given) it is 2.391%.
